In PubChem BioAssay (NCI):
About 79,000 compounds went through this panel and 15% of them were active in at least one assay; those are over-represented in the sample as a whole. Cut-off read from the data, not from the text of the source: active = growth inhibition above about 70%; inactive = the rest.

What was measured:
[1] = NCI Yeast Anticancer Drug Screen. Data for the rad50 strain (AID 155);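 note: 0% = growth of vehicle-only cultures of the same strain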; details: S. cerevisiae rad50 strain growth inhibition, active compounds read high; at 50.0 µM unless noted
Procedure, shortened: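 Growth of the mutant yeast was measured after compound exposure and referenced to vehicle-treated cultures.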

[2] = NCI Yeast Anticancer Drug Screen. Data for the mec2-1 strain (AID 157); details: S. cerevisiae mec2-1 strain, active compounds read high; at 50.0 µM unless noted
Procedure, shortened: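 mec2-1 yeast strain, carrying an alteration in DNA damage repair or cell cycle control, was exposed to compounds; growth inhibition was measured relative to vehicle-treated controls.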

[3] = NCI Yeast Anticancer Drug Screen. Data for the sgs1 mgt1 strain (AID 161);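 note: 0% = growth of cultures given vehicle only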; details: S. cerevisiae sgs1 mgt1 strain, active compounds read high; at 50.0 µM unless noted
Procedure, shortened: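 Growth of a repair-deficient yeast mutant was monitored after compound treatment and expressed as inhibition relative to vehicle-treated cultures.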

[4] = NCI Yeast Anticancer Drug Screen. Data for the cln2 rad14 strain (AID 165);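 note: 0% = growth equal to vehicle treated cultures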; details: S. cerevisiae cln2 rad14 strain, active compounds read high; at 50.0 µM unless noted
Procedure, shortened: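 Yeast carrying cln2 and rad14 alterations (cell cycle control and DNA damage repair) were exposed to compounds. Growth inhibition was measured against vehicle-treated controls.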

[5] = NCI Yeast Anticancer Drug Screen. Data for the bub3 strain (AID 167); details: S. cerevisiae bub3 mutant strain, active compounds read high; at 50.0 µM unless noted
Procedure, shortened: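 Whole-cell yeast assay. The mutant strain was incubated with compounds, and growth inhibition was determined by comparison with vehicle-treated cells.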

[6] = NCI Yeast Anticancer Drug Screen. Data for the mlh1 rad18 strain (AID 175); details: S. cerevisiae mlh1 rad18 strain growth inhibition, active compounds read high; at 50.0 µM unless noted
Procedure, shortened: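 Growth inhibition of the yeast strain was measured after compound exposure and expressed relative to vehicle-treated controls. The strain carries defined defects in DNA damage repair.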

Measured: growth inhibition

COc1ccc(/C=C2\N=C(c3ccc([N+](=O)[O-])cc3)OC2=O)cc1OC
inactive: [1] -5.35% | [2] -2.75% | [3] -14.8% | [4] -15.5% | [5] 0.25% | [6] -17.1%

CC(C)NCC(O)COc1cccc2[nH]c3ccccc3c12 (stereo not given)
inactive: [1] -2.75% | [2] -8.45% | [3] -8.5% | [4] -36.4% | [5] -0.8% | [6] -0.4%

CCOC(OCC)C(=O)NC(Cc1ccccc1NC(=O)c1ccccc1)c1ccc2c(c1)OCO2 (stereo not given)
inactive: [1] 35.6% | [2] -1.05% | [3] 3.9% | [4] 4.8% | [5] 3.25% | [6] 21.4%

CC(=O)NC(CCCCNC(=O)N(CCCl)N=O)C(=O)NCc1ccccc1 (stereo not given)
inactive: [1] 1.2% | [2] -1.15% | [3] 0.7% | [4] 14.7% | [5] -2.35% | [6] -1.85%

O=C1c2ccccc2C(=O)C1c1ccc2ccccc2n1
inactive: [1] 7.85% | [2] -7.95% | [3] 3.35% | [4] 2.6% | [5] 7.05% | [6] -7.95%

NC(=O)c1c(NC=O)ncn1C1OCC(O)C(O)C1O (stereo not given)
inactive: [1] -7.95% | [2] -3.85% | [3] 2% | [4] -42% | [5] -1.3% | [6] 12.8%

O=c1c2cc(O)c(O)cc2oc2cc(O)c(C3OC(CO)C(O)C(O)C3O)c(O)c12 (stereo not given)
inactive: [1] 14.2% | [2] 1.1% | [3] -27.7% | [4] 6.45% | [5] -41.4% | [6] -77.1%

COc1cccc2c1C(=O)c1c(O)c3c(c(O)c1C2=O)CC1(O)CC3OC1(C)OC (stereo not given)
inactive: [1] 1.2% | [2] 9.1% | [3] -19.2% | [4] 24.2% | [5] -1.35% | [6] 2.65%

CCCCCCCC(=O)Nc1cccc(O)c1
inactive: [1] 4.8% | [2] -6.95% | [3] -11.7% | [4] -34.9% | [5] -6.3% | [6] -6.15%

CC(=O)c1c(Cl)nnc(-c2ccccc2)c1-c1ccccc1
inactive: [1] -9% | [2] 0.05% | [3] -9.2% | [4] -21.9% | [5] -11.7% | [6] -12.3%

Cc1cc(C(=O)c2ccccc2)on1
inactive: [1] 4.05% | [2] -22.6% | [3] -11.9% | [4] -36.1% | [5] 7.7% | [6] 4.55%

CC(=O)C[n+]1cccc(Br)c1
inactive: [1] -6.7% | [2] 8.7% | [3] 10.2% | [4] -8.15% | [5] 9.5% | [6] -5.9%

O=C1/C(=C/c2cccc(Br)c2)Cc2ccccc21
inactive: [1] 20.9% | [2] -7.9% | [3] 12.3% | [4] 18.1% | [5] -1.35% | [6] 15.8%

Cc1nc2c(cc1C(=O)NN)c(=O)n(C)c(=O)n2C
inactive: [1] 8.8% | [2] -1.9% | [3] -8.5% | [4] -5.85% | [5] -8.05% | [6] 31.6%

CSC(SC)c1cc(C)no1
inactive: [1] -11.3% | [2] 12.2% | [3] -7.45% | [4] 34.6% | [5] -10.2% | [6] -9.15%

CCCc1ccc(C)c(CCC)c1O
inactive: [1] -5.95% | [2] -10.9% | [3] -5.1% | [4] -17.3% | [5] -4.05% | [6] 4%

O=c1nc(NCc2ccco2)ccn1C1OC(CO)C(O)C1O (stereo not given)
inactive: [1] 12.3% | [2] 9.45% | [3] 12.6% | [4] 13.9% | [5] -0.2% | [6] 14.6%

CCCCCCCCCCCCCCCCCC(O)CCCCCCCCCCCCCCCCC
inactive: [1] -16.9% | [2] -8.45% | [3] -7.75% | [4] -47.2% | [5] 2.4% | [6] -8.25%

CCS(=O)(=O)c1ccc(NC(=O)OC2CCC3(C)C(=CCC4C3CCC3(C)C(C(C)CCCC(C)C)CCC43)C2)cc1 (stereo not given)
inactive: [1] 21.5% | [2] 6.15% | [3] 10.2% | [4] 20.4% | [5] -3.25% | [6] 3.65%

N#C/C(=C\c1ccco1)C1CCC([N+](=O)[O-])CC1 (stereo not given)
inactive: [1] -5.05% | [2] -1.5% | [3] 4.35% | [4] -101% | [5] 2.85% | [6] -4.85%
